Laboratory results from paper PMC4336329 (PLoS ONE, 2015).
In all, about 310,000 compounds went through this assay and about 2,200 (0.71%) showed an effect of 50% or more. Effects have a minus sign here. Many of the other results were omitted from the sample, so strong results are more common in it than they were.

biological target: human ether-à-go-go-related gene (hERG) potassium channel (human, UniProt Q12809); experiment: primary screen, population patch clamp on CHO cells stably expressing hERG; higher = less effect of the substance
Sequence (Q12809 whole entry, looked up): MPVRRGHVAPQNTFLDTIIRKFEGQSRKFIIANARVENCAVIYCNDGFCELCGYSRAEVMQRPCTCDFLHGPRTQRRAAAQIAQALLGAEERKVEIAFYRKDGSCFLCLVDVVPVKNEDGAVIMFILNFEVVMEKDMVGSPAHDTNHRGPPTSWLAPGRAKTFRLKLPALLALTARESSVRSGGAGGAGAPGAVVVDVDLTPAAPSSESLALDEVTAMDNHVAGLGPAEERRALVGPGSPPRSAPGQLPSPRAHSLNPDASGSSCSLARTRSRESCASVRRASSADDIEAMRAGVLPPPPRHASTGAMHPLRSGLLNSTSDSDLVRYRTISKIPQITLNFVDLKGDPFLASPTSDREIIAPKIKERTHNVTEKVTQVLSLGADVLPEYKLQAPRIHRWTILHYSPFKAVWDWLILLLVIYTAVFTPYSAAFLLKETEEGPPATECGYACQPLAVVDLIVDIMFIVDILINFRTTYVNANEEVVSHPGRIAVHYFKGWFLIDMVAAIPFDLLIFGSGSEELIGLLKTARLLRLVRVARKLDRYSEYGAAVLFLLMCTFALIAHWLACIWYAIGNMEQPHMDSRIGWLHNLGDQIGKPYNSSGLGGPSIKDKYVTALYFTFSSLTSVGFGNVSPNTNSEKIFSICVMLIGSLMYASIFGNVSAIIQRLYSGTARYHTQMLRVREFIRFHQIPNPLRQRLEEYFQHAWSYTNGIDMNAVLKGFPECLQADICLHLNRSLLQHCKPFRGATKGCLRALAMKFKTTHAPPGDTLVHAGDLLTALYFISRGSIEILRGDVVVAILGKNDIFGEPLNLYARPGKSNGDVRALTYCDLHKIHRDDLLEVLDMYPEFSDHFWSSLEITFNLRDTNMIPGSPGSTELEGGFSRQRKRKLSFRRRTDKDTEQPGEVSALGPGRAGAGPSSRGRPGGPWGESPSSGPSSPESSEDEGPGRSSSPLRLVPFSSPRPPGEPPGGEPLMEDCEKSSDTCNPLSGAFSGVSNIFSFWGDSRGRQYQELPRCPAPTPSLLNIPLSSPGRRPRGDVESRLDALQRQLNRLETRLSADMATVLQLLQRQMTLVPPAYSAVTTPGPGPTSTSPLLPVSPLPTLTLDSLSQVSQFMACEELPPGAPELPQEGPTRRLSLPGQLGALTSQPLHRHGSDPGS

SMILES	hERG current change (%, negative = inhibition) at 1uM [%]
COc1ccc(C(=O)c2coc3ccc(O)c(CN(C)C)c23)cc1	-29.3
CC(C)C(=O)N1CCN(c2ccccc2NC(=O)Cc2ccc(Cl)cc2)CC1	-38.9
COCC(=O)N1CCC(Oc2ccc(C(=O)NCc3cnc(C)cn3)cc2)CC1	13
CC(=O)N=c1c(C#N)cc2c(=O)n3cccc(C)c3nc2n1CCCOC(C)C	-13.3
CCOC(=O)c1c(NC(=S)Nc2ccccc2)sc2c1CCN(C)C2	-62.8
OC1(c2cccc(C(F)(F)F)c2)CCN(CCN2CCCCC2)CC1	16.2
CCOC(=O)C1(CCOc2ccccc2)CCN(Cc2ccc(OC)c(O)c2)CC1	-88.3
Cc1cc(=O)n2nc(N3CCCC3C(=O)Nc3cccc(Cl)c3C)sc2n1 (stereo not shown)	12.5
Cc1ccc(N2C(=O)C(CN3CCCC3)C2c2ccccc2)cc1 (stereo not shown)	-70.6
CCOC(=O)C1(CCOc2ccccc2)CCN(Cc2ccc(O)c(Cl)c2)CC1	-2.25
CC(C)=CCCC(C)CN1CCC(n2nccc2NC(=O)c2ccccc2)CC1 (stereo not shown)	-52.2
CC(C)c1ccc(/C=C(\NC(=O)c2ccccc2)C(=O)NCCN2CCOCC2)cc1	-21.9
CN1/C(=C/C=N/n2cnnc2)C(C)(C)c2ccccc21	7.04
CCN(CC)c1ccc(CNc2nc3ccccc3n2CCN2CCOCC2)cc1	-76.1
OCC1(CCCc2ccccc2)CCN(Cc2ccc(F)cc2)CC1	-25.3
COc1ccccc1NC(=S)NC1CCCC1	14.8
COc1ccc(Cl)cc1S(=O)(=O)Oc1ccc(NC(C)=O)cc1	-58.8
COc1ccc(NC(=S)N2CCNC(=O)C2CC(=O)Nc2cccc(Cl)c2C)cc1 (stereo not shown)	-5.98
CN(C)CCCn1c(N)c(C#N)c2nc(C#N)c(C#N)nc21	11.4
COc1ccc(CCNC(=O)c2cc([N+](=O)[O-])ccc2N2CCOCC2)cc1	1.7
CC(C)(C)NC(=O)CSc1nccn1Cc1ccccc1	5.85
C/C(=N/O)c1ccc2c(c1)OCCOCCOc1cc(/C(C)=N/O)ccc1OCCOCCO2	-79.7

SMILES	hERG current change (%, negative = inhibition) at 1uM [%]
NC(=O)Cn1cnc2nc3n(c2c1=O)CCC3	-2.24
COc1ccccc1/C=C/C=N/NC(=O)c1cccs1	16.1
CCS(=O)(=O)N1CCN(Cc2ccc([N+](=O)[O-])cc2)CC1.O=C(O)C(=O)O	9.38
CCOc1ccc(NC(=O)C(=O)NCCN2CCN(S(=O)(=O)c3ccc(C)cc3)CC2)cc1	11.6
O=C(N/C(=C\c1cccs1)C(=O)N1CCOCC1)c1cccs1	6.69
CCCc1nnc(SCC(=O)Nc2ccc(OC)cc2)n1N	11.1
F[B-](F)(F)F.OCCCCC[NH+]=c1cc(-c2ccccc2)oc2ccc(Cl)cc12	-86.1
COc1ccccc1OCCCC(=O)NC(C)c1ccccc1 (stereo not shown)	8
COc1ccc(C2c3ccc4ccccc4c3Oc3ncn(CCCO)c(=N)c32)cc1 (stereo not shown)	-40.6
COc1ccc(C(=O)NCC(=O)OCc2ccc(F)cc2Cl)cc1OC	11.2
Cc1ccc(NC(=S)NNC(=O)Cn2nc(C(F)F)cc2C(F)F)cc1	13.6
Cc1ccc(NC(=O)N2CCN(C/C=C/c3ccccc3)CC2)cc1	-10.7
CCNS(=O)(=O)c1ccc(CCC(=O)N2CCN(c3ccccc3)CC2)cc1	3.97
CCN1CCc2nc3ccccc3c(C(=O)Nc3ccc(C#N)cc3)c2C1	-65.8
COC(=O)c1ccc(NC(=O)CCN2CCCCC2)cc1.Cl	-51
C=CCn1c(O)c(C(C)=NCCN2CCCCC2)c(=O)[nH]c1=O	8.8
CCOc1cccc2sc(N(CCCN(C)C)C(=O)c3ccc(S(=O)(=O)N(C)Cc4ccccc4)cc3)nc12.Cl	-1.82
O=C(c1cccc(C(F)(F)F)c1)C1CCCN(Cc2cccn2-c2ncccn2)C1 (stereo not shown)	-105
O=C(Nc1ccnn1C1CCN(Cc2ccccn2)CC1)c1cccc(F)c1	6.56
Clc1ccc2c(NCc3ccco3)ncnc2c1	-1.55
C=CCNC(=O)c1ccccc1NC(=O)C1CCN(S(=O)(=O)c2ccc(SC)cc2)CC1	-56.8
OCc1ncccc1O	8.62

SMILES	hERG current change (%, negative = inhibition) at 1uM [%]
CCCN(C(=O)CSc1nnc2ccccn12)C1CCS(=O)(=O)C1 (stereo not shown)	10.4
COCCn1c(SCC(=O)c2c[nH]c3ccccc23)nnc1-c1ccncc1	7.84
COc1ccc(N2CCN(C(=O)/C=C/c3ccco3)CC2)cc1	6.52
Cc1ccc(OCCN2CCNCC2)c([N+](=O)[O-])c1.O=C(O)C(=O)O	17.4
CCN(C(=O)CSc1nnnn1-c1ccccc1)c1c(N)n(Cc2ccccc2)c(=O)[nH]c1=O	15.9
O=C(C1CC1)N1CCN(c2ccnc3cc(Cl)ccc23)CC1	-31.6
COc1ccc(Br)cc1C(=O)Nc1ccccc1N1CCN(C(=O)c2ccccc2)CC1	7.55
Cc1sc2ncnc(NCC3(N4CCOCC4)CCCCC3)c2c1C	-23
C=CCc1cc(Cl)ccc1OCCCn1ccnc1.O=C(O)C(=O)O	7.27
CC12CCC(=O)N1C(C(=O)OCC(=O)Nc1cccc(S(=O)(=O)N3CCCCCC3)c1)CS2 (stereo not shown)	-51.9
CCN(CC)C(=O)CN1CCC(c2nc3cc(C)c(C)cc3[nH]2)CC1	11.1
CCN(CC(=O)NCc1ccc(Cl)cc1)C(=O)/C=C/c1ccccc1	-1.79
O=C(CSc1nc2ccccc2c(=O)n1Cc1ccco1)N1CCN(c2ccccc2)CC1	-83.6
N#Cc1cncc(-c2ccc3c(c2)OCCOCCOCCOCCOCCO3)n1	-95.2
Cc1ccc(C(=O)N/C(=C\c2ccc(C(C)C)cc2)C(=O)NCCCN2CCOCC2)cc1	-61.4
CC1CCCN(C(=O)CN2CCC(c3nc4ccc(Cl)cc4[nH]3)CC2)C1 (stereo not shown)	-35.9
O=C(NCCc1ccccn1)C1CC(=O)N(Cc2ccccc2Cl)C1 (stereo not shown)	4.09
CN1CCN(S(=O)(=O)c2ccc(N3CCN(C(c4ccccc4)c4ccccc4)CC3)nc2)CC1	18.9
CSCC(C)N1CCC(CO)(CCc2ccccc2)CC1 (stereo not shown)	13.9
O=C(NCCN1CCN(C(=O)c2ccc(F)cc2)CC1)c1ccc(F)cc1	-32
CCC(=O)Nc1ccc(S(=O)(=O)Nc2cccc(C)c2)cc1OC	6.57
Cc1ccc(-c2cc(C(=O)N3CCN(C(=O)c4ccco4)CC3)[nH]n2)cc1C	14.4

SMILES	hERG current change (%, negative = inhibition) at 1uM [%]
COc1ccc(-n2ccnc(SCC(=O)NC3CCCC3)c2=O)cc1	-4.46
CC[n+]1c(/C=C/Nc2ccccc2)sc2ccccc21.[I-]	-62.8
Cc1ccc(NC(=O)CSc2nnc(-c3ccco3)o2)c(C)c1	17.5
O=C(NCc1ccccc1)c1cnc(-c2ccccn2)nc1C(F)(F)F	9.39
CSc1ccc(CN2CCC(Cc3ccccc3)CC2)cc1	-29.6
CN1CCN(C(=O)c2cnn(-c3ccccc3)c2NC(=O)c2ccccc2Br)CC1	15.2
Cc1sc2ncnc(N3CCC(C(=O)N(C)CC(=O)Nc4ccccc4Cl)CC3)c2c1C	-30
COc1ccc(NC(=O)CN2CCCCCC2)cc1OC	7.92
O=S(=O)(c1ccccc1Cl)N1CCC(Cc2ccccc2)CC1	13.5
Cc1cnc(C(=O)NC2CC(C)(C)Cc3c2cnn3-c2cccc(F)c2)cn1 (stereo not shown)	3.82
CC(=O)c1ccc(NC(=O)Cc2ccsc2)cc1	14.1
Cc1ccc(C(=O)N2CCN(CCNC(=O)C(=O)NC(C)C)CC2)cc1	7.95
COc1ccccc1/C=C/CN1CCC(n2nccc2NC(=O)C2CC2)CC1	-37.8
COc1ccc(C(=O)N/C(=C/c2cccs2)C(=O)NCCCn2ccnc2)cc1OC	0.585
O=C(NC1CC2CCCC(C1)N2Cc1cccs1)c1ccc([N+](=O)[O-])cc1 (stereo not shown)	-78.6
Nc1nc(SCCC(F)=C(F)F)n[nH]1	4.82
COc1ccccc1N1CCN(S(=O)(=O)c2ccc(-c3cnc(C4CC4)o3)cc2)CC1	14
Cc1cccc(NC(=S)NCCN(C2CCCCC2)C2CCCC2)c1	-1.59
COc1ccc(/C=C2\SC(=S)N(CC(=O)NC3CCS(=O)(=O)C3)C2=O)cc1 (stereo not shown)	17.2
Cc1ccc(S(=O)(=O)N[C@@H](CC(C)C)C(=O)NCc2ccco2)cc1	3.58
COc1ccccc1NC(=O)c1ccc(COc2ccccc2Br)o1	13.8
Cl.OC(COCc1ccccc1)CN1CCN(Cc2ccc3c(c2)OCO3)CC1 (stereo not shown)	-0.707
